In the library only some 1.2% were active in any assay of this set; here they are far more common.
Avidin fluor – green autofluorescence of compounds with avidin beads – biophysical, 488/530 nm, flow cytometry, artefact control, profiling panel; compound fluorescence 488/530 nm; hits give high values; fluorescence (KMESF) at 10 µM; hit rate 0.38% among 220,000; AID 1775, 2009; in the data active = fluorescence above about 47
GSH fluor – compound fluorescence on glutathione beads, profiling panel, artefact control, biophysical, 488/530 nm, flow cytometry | AID 1776, 2009 | GSH beads flow cytometry, compound fluorescence 488/530 nm; hits give high values | fluorescence (KMESF) at 10 µM | hit rate 0.25% among 190,000; in the data active = fluorescence above about 89;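 note: glutathione beads carrying GST-tagged Bcl family fusion proteins plus one bare bead set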
RGS4-Gao reg – modulators of RGS4 binding to Galphao, primary screen, biochemical, multiplexed bead flow cytometry. Guanine nucleotide-binding protein G(o) subunit alpha (Homo sapiens), P09471. actives lie on both sides. binding response (% of control), % at 10 µM. hit rate 0.33% among 220,000. AID 1415, 2008; in the data active = binding response below about 49% or above about 150%; inactive = in between;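 note: fluorescent Galphao activated with aluminum fluoride binding bead-coupled RGS4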
Target sequence (P09471 whole entry, looked up): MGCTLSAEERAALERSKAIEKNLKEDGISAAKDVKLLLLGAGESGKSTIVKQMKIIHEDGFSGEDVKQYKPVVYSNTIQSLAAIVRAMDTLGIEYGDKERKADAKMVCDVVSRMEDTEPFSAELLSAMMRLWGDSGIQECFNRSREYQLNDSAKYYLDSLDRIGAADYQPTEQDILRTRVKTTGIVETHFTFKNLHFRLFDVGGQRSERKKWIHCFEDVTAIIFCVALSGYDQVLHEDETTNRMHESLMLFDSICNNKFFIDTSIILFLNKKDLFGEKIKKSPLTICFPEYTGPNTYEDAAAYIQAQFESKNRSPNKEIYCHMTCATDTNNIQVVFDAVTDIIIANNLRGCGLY
RGS8-Gao reg – RGS8-Galphao binding modulators, primary screen, biochemical, multiplexed bead flow cytometry; actives lie on both sides; response (percent of control binding), % at 10 µM; hit rate 0.34% among 220,000; in the data active = response below about 60% or above about 140%; inactive = in between;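 note: Galphao activated as the GDP aluminium fluoride complex binding bead-coupled RGS8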
RGS16-Gao – modulators of RGS16 binding to Galphao, primary screen, biochemical, human proteins, multiplexed bead flow cytometry; Regulator of G-protein signaling 16 (Homo sapiens) + Guanine nucleotide-binding protein …; bead-based flow cytometry RGS16-Galphao binding, fluorescence; actives lie on both sides; binding response (% of control), % at 10 µM; hit rate 0.38% among 220,000; AID 1441, 2008;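 note: Galphao activated by GDP with aluminum fluoride before binding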
RGS7-Gao – RGS7-Galphao binding modulators, primary screen, biochemical, multiplexed bead flow cytometry; binding response (% of control), % at 10 µM; Guanine nucleotide-binding protein G(o) subunit alpha (Homo sapiens), P09471; hit rate 0.35% among 220,000; actives lie on both sides; AID 1439, 2008; in the data active = binding response below about 49% or above about 150%; inconclusive = no clear call, values can overlap the other calls; inactive = in between;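 note: fluorescent Galphao held in activated GDP-AlF4 state binding bead-coupled RGS7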
RGS-Gao – modulators of RGS–Galpha-o binding, primary screen, biochemical, multiplexed beads, flow cytometry, RGS4/7/8/16/19. hit rate 99% among 1,600. RGS4–Galpha-o binding response, % at 10 µM. shares compounds with RGS16-Gao. multiplexed bead flow cytometry;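 note: fluorescently labeled Galpha-o bound to GDP with aluminium fluoride binding biotinylated RGS beads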
Avidin counter – disruption of biotin probe capture by avidin, counter-screen for RGS protein interaction modulators, biochemical, flow cytometry, bead-based; 1,700 tested, under 10 active; AID 1783, 2009; streptavidin beads, fluorescein-biotin binding; shares compounds with RGS16-Gao; inhibition, % at 10 µM;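 active = inhibition above 50%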;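 note: median green fluorescence of gated singlet beads compared with DMSO control wells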
RGS8-Gao single – RGS8-Galphao binding modulators, confirmation, biochemical, multiplexed bead flow cytometry, single concentration; AID 1836, 2009; hit rate 3% among 1,700; shares compounds with RGS16-Gao; bead-based flow cytometry RGS8-Galphao binding, fluorescence; actives lie on both sides; binding response (% of control), % at 10 µM; in the data active = binding response below about 72% or above about 130%; inactive = in between;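 note: Galphao activated as GDP AlF4 complex before binding bead RGS8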
RGS7-Gao single – RGS7-Galphao binding modulators, confirmation, biochemical, multiplexed bead flow cytometry, single concentration; shares compounds with RGS16-Gao; bead-based flow cytometry RGS7-Galphao binding; actives lie on both sides; response (percent of control binding), % at 10 µM; hit rate 7.8% among 1,700; in the data active = response below about 75% or above about 130%; inactive = in between;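 note: fluorescent Galphao activated with GDP and aluminum fluoride binding bead-coupled RGS7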
RGS16-Gao single – modulators of RGS16-Galphao protein binding, confirmation, biochemical, single concentration, multiplexed bead flow cytometry | shares compounds with RGS16-Gao | bead-based flow cytometry; actives lie on both sides | response (% of control binding), % at 10 µM | hit rate 4% among 1,700 | AID 1838, 2009; in the data active = response below about 74% or above about 130%; inactive = in between;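 note: Galphao activated as the GDP aluminium fluoride complex binding bead-coupled RGS16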
RGS4-Gao confirm – modulators of RGS4-Galphao protein binding, confirmation, biochemical, single concentration, multiplexed bead flow cytometry; AID 1840, 2009; actives lie on both sides; shares compounds with RGS16-Gao; hit rate 4% among 1,700; binding response (% of control), % at 10 µM; in the data active = binding response below about 74% or above about 130%; inactive = in between
RGS19-Gao conf – regulators of RGS19-Galphao binding, confirmation, biochemical, single point, multiplexed bead flow cytometry; shares compounds with RGS16-Gao; bead-based flow cytometry RGS19-Galphao binding; actives lie on both sides; response (percent of control binding), % at 10 µM; hit rate 5% among 1,700; in the data active = response below about 50% or above about 160%; inactive = in between
Target sequence (P09471 whole entry, looked up): as above
Target sequence (P49795 whole entry, looked up): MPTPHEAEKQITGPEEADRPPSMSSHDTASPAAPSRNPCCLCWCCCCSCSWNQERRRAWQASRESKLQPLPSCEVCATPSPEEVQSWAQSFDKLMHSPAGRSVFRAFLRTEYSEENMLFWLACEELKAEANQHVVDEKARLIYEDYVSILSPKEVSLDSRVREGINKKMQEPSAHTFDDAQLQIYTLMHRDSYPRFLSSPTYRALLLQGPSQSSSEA
Numbers stand for hits; 0 = inactive; ? = inconclusive; - = no result given; [ ] = dose if it differs, or a comment. Unless noted, the rule behind the calls is not given here.

SMILES	Avidin fluor	GSH fluor	RGS4-Gao reg	RGS8-Gao reg	RGS16-Gao	RGS7-Gao	RGS-Gao	Avidin counter	RGS8-Gao single	RGS7-Gao single	RGS16-Gao single	RGS4-Gao confirm	RGS19-Gao conf
c1ccc(-c2csc3ncnc(NCc4ccccn4)c23)cc1	0	-	153.1[activator]	0	0	?	-	0	0	0	0	0	0
COc1ccccc1NC(=O)Cc1cccs1	0	0	0	0	0	0	-	-	-	-	-	-	-
COc1cccc(Oc2cn[nH]c2-c2ccc(OC)cc2O)c1	187	0	0	0	0	281[activator]	133	-	-	-	-	-	-
CCOC(=O)c1c(-c2cccs2)csc1NC(=O)CN(CC)CC	0	0	46	55	0	42	-	0	0	0	0	0	0
COC(=O)C1(Cc2ccccc2)NC(c2ccc(F)cc2)C2C(=O)N(C)C(=O)C21 (stereo unspecified)	0	0	32	38	-7.0	40	-	0	0	63	0	72	0
CCCc1ccc(C(=O)NC(=O)c2ccccc2O)cc1	0	-	32.9	53.4	0	?	-	0	0	0	0	0	0
CC[n+]1c(/C=C/Nc2ccccc2)sc2ccccc21	0	0	0	0	0	0	-	-	-	-	-	-	-
Cc1ccc2c(c1)NC(=O)C(CC(=O)NCc1cccnc1)O2 (stereo unspecified)	0	0	154[activator]	161[activator]	0	0	-	0	0	0	0	0	0
CCN(CC)CC(=O)n1c2c(c3ccccc31)CCCC2	0	0	0	0	-100	0	81	0	0	0	0	0	0
CC(C)[C@H](NS(=O)(=O)/C=C/c1ccccc1)C(=O)OCC(=O)NC(N)=O	0	-	0	0	0	?	-	-	-	-	-	-	-
COc1ccccc1NS(=O)(=O)c1cc(NC(=O)c2ccncc2)ccc1N1CCOCC1	0	0	0	0	22	0	95	0	0	0	0	0	0
O=C(CCSc1nnc2ccc3ccccc3n12)Nc1ccc(F)cc1	-	0	-	-	-	-	-	0	0	0	0	0	0
c1ccc(CCc2nc3ccccc3[nH]2)cc1	0	0	0	0	0	0	-	-	-	-	-	-	-
CC(=O)N=c1sc2ccccc2n1C	0	0	0	0	0	0	-	-	-	-	-	-	-
Cc1cccc(N2CCN(C(=O)Cn3sc4nc(C)cc(C)c4c3=O)CC2C)c1 (stereo unspecified)	0	0	0	0	21.6	0	94.0	0	63.4	0	11.8	0	2.5
COC(=O)C(C)NC(=O)C(C)NC(=O)OCc1ccccc1 (stereo unspecified)	-	0	-	-	-	-	-	0	0	0	0	0	0
OCCNc1cnc2ccccc2n1	0	0	0	0	0	?	-	-	-	-	-	-	-
O=C(COC(=O)c1ccc(S(=O)(=O)NCc2ccco2)cc1)c1ccccc1	0	0	0	0	0	0	-	-	-	-	-	-	-
O=C(CCS(=O)(=O)c1cccc2nsnc12)NCc1ccccc1Cl	0	0	0	0	0	0	-	-	-	-	-	-	-
COCCNC(=O)C(=O)N/N=C(\C)CC(=O)Nc1cccc(C(F)(F)F)c1	0	-	0	0	0	?	-	-	-	-	-	-	-
N#CC(C(=O)Nc1cccc(Cl)c1)=C1Nc2ccccc2N1	0	0	0	0	0	0	-	-	-	-	-	-	-
Cc1[nH]n(-c2ccccc2)c(=O)c1/C=N/Nc1nncc(-c2ccccc2)n1	-	0	-	-	-	-	-	0	0	0	0	0	0
CC(=O)Nc1ccc(S(=O)(=O)NNC(=O)c2ccc(S(=O)(=O)N3CCCCC3)cc2)cc1	0	0	0	0	20	0	98	0	0	0	0	0	0
Cc1c(NC(=O)CSc2ccccc2C(=O)Nc2cccnc2)c(=O)n(-c2ccccc2)n1C	0	0	0	0	0	0	-	-	-	-	-	-	-
COc1ccc(OCCOC(=O)c2cccc(-n3cnnn3)c2)cc1	0	0	14.7	28.6	4.0	16.9	-	0	0	0	0	0	0
SMILES	Avidin fluor	GSH fluor	RGS4-Gao reg	RGS8-Gao reg	RGS16-Gao	RGS7-Gao	RGS-Gao	Avidin counter	RGS8-Gao single	RGS7-Gao single	RGS16-Gao single	RGS4-Gao confirm	RGS19-Gao conf
C/C(=N\NC(=O)c1nn(C)c(C)c1Br)c1cccc(NC(=O)c2ccc(F)cc2)c1	0	0	0	0	253.1[activator]	0	113.6	0	0	0	0	0	0
COc1cccc(C(=O)Nc2cc(-c3cn4cccnc4n3)ccc2C)c1	0	0	0	0	0	0	-	-	-	-	-	-	-
C=C1c2cccc(O)c2C(O)=C2C(=O)[C@]3(O)C(O)=C(C(N)=O)C(=O)[C@@H](N(C)C)[C@@H]3[C@@H](O)[C@H]12	0	0	0	0	0	0	-	-	-	-	-	-	-
CCOc1ccc(S(=O)(=O)NCCC(=O)OCC(=O)c2ccc[nH]2)cc1	0	0	0	0	0	?	-	-	-	-	-	-	-
O=C(O)CCCC(=O)N1CCC(C(O)(c2ccccc2)c2ccccc2)CC1	0	0	0	0	0	0	-	0	0	0	0	0	0
COc1ccc(CSc2nnc(SCc3ccc([N+](=O)[O-])cc3)s2)cc1	0	0	0	0	0	0	-	-	-	-	-	-	-
